Results taken from PubChem BioAssay AID1345085 (National Center for Advancing Translational Sciences (NCATS), 2018).
Records with an inconclusive call do not appear. Unmarked numbers belong to inactive results. Activity calls are given as the source filed them. Calls follow the shape of the dose curve; as a rule, active = well fitted cell-killing curve with a large enough effect; inconclusive = small, poorly fitted or top-dose-only effect, or effect the other way; inactive = no such curve, though single readings can be large or run the other way.

Tested on: SW626
Assay: Confirmatory qHTS for gynecologic anti-cancer compounds from libraries of approved drugs and bioactive compounds; also: nearly all actives have a fitted effect of over 55% in size
Details: gynecologic cancer cell panel viability, ATPlite luminescence, 48 h; series mostly up to 57.6 µM; activity change, negative = viability loss: at the top concentration
How it was run: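 Cells (1,000/well) were plated, left 16 h at 37 C/5% CO2, then given compound at 11 concentrations (1:3) from 57.5 uM to 0.977 nM for 48 h. ATPlite luminescence after 15 min at room temperature gave IC50 values.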
% is scaled to controls: 0 for no effect and ±100 for the full control effect; potency is read from the fitted curve at half-maximal effect.

Structure (SMILES)	Potency	activity change, negative = viability loss
Nc1ccccc1NC(=O)c1ccc(CNC(=O)OCc2cccnc2)cc1	3.06 µM (active)	
NC1(c2ccc(-c3nc4ccn5c(=O)[nH]nc5c4cc3-c3ccccc3)cc2)CCC1		-17.6%
Cc1cc(Nc2cc(N3CCN(C)CC3)nc(/C=C/c3ccccc3)n2)n[nH]1	21.7 µM (active)	
CC(C)Oc1ccc(C(=O)NC(CNC(=O)CN(C)C)Cc2ccc(-c3cn4cccc(C(C)O)c4n3)cc2)cc1Cl (stereo unspecified)		-23.5%
NC(=O)c1cnc(-c2ccc(C3(N)CCC3)cc2)c(-c2ccccc2)c1	24.3 µM (active)	
COC(=O)c1ccc2c(C(=Nc3ccc(N(C)C(=O)CN4CCN(C)CC4)cc3)c3ccccc3)c(O)[nH]c2c1	24.3 µM (active)	
C[C@]12CCC(=O)C=C1[C@@H]1C[C@@H]1[C@H]1[C@@H]3[C@@H]4C[C@@H]4[C@@]4(CCC(=O)O4)[C@@]3(C)CC[C@@H]12		-0.458%
O=C(Nc1cn[nH]c1-c1nc2ccc(CN3CCOCC3)cc2[nH]1)NC1CC1		10.3%
O=c1[nH]c(=O)n([C@H]2C[C@H](O)[C@@H](CO)O2)cc1F		22.9%
O=C1Cc2cc(CCN3CCN(c4nsc5ccccc45)CC3)c(Cl)cc2N1		-0.656%
Nc1nc(Cl)nc2c1ncn2C1OC(CO)C(O)C1F (stereo unspecified)		-18.5%
CC[C@@]1(O)C(=O)OCc2c1cc1n(c2=O)Cc2c-1nc1ccccc1c2/C=N/OC(C)(C)C	0.217 µM (active)	
O=c1c2ccccc2nc2n1CCc1c-2[nH]c2ccccc12		-13.4%
CCN[C@H]1C[C@H](C)S(=O)(=O)c2sc(S(N)(=O)=O)cc21		47.2%
CNCc1ccc(-c2[nH]c3cc(F)cc4c3c2CCNC4=O)cc1		-7.71%
CN1CCN(c2ccc(OC(F)(F)F)c(Nc3ncc4c(n3)-c3c(c(C(N)=O)nn3CCO)CC4)c2)CC1		3.2%

Structure (SMILES)	Potency	activity change, negative = viability loss
Cc1cc(C2CCCCC2)n(O)c(=O)c1	8.86 µM (active)	
CC(C)c1nn(-c2c(Cl)cccc2Cl)c2nc(Cc3ccc(OCCO)cc3)[nH]c(=O)c12		24.5%
Cc1cnc(Nc2cccc(CN3CCOCC3)c2)nc1Nc1cccc(S(=O)(=O)NC(C)(C)C)c1	24.3 µM (active)	
CS(=O)(=O)c1ccc(-c2cnc(N)c(C(=O)Nc3ccccc3)n2)cc1		2.68%
CC(C)n1c(/C=C/[C@@H](O)C[C@@H](O)CC(=O)O)c(-c2ccc(F)cc2)c2ccccc21	1.37 µM (active)	
CC1=C(CO)C(=O)O[C@@H]([C@@H](C)[C@H]2CC[C@H]3[C@@H]4C[C@H]5O[C@]56[C@@H](O)C=CC(=O)[C@]6(C)[C@H]4CC[C@]23C)C1	5.3 µM (active)	
CN(NC(=O)CC(=O)NN(C)C(=S)c1ccccc1)C(=S)c1ccccc1	0.0968 µM (active)	
Cc1cnc(Nc2ccc(OCCN3CCCC3)cc2)nc1Nc1cccc(S(=O)(=O)NC(C)(C)C)c1	19.3 µM (active)	
Cc1cncc2cccc(S(=O)(=O)N3CCCN(C(=O)CN)C[C@@H]3C)c12		-17%
CNC1CCC(N(Cc2cccc(-c3ccncc3)c2)C(=O)c2sc3ccccc3c2Cl)CC1 (stereo unspecified)	30.6 µM (active)	
O=C(O)C1(Cc2cccc(Nc3nccs3)n2)CCC(Oc2cccc(Cl)c2F)CC1 (stereo unspecified)		-15.6%
O=c1[nH]c(=O)n([C@H]2C[C@H](O)[C@@H](CO)O2)cc1Br		-12.2%
COc1cc2c(NC3CCN(C(C)C)CC3)nc(C3CCCCC3)nc2cc1OCCCN1CCCC1	10.9 µM (active)	
FC(F)(F)c1ccc(/C=C/c2nc(COc3ccc(CCCCn4ccnn4)cc3)co2)cc1		5.87%
CC[C@@]1(O)C(=O)OCc2c1cc1n(c2=O)Cc2cc3cc(O)ccc3nc2-1	0.217 µM (active)	
